GFP+ MAC1+ double positive, outcome and normalized GFP-positive differentiation data for 43 compounds are collected here from PubChem BioAssay AID624256 (NMMLSC, 2012).

In all, about 360,000 compounds went through this assay and about 3,700 (1%) were called active. Roughly 2% stayed inconclusive and do not appear here.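 How the source made its calls: active means normalized GFP-positive differentiation at or above the plate's own cutoff, the solvent-only control mean plus 3 SD; inconclusive means no clear call, values can overlap the other calls; inactive means the rest.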 The full list was thinned out, with actives kept by preference.

This experiment in a line: HoxA9-arrested leukemia cell differentiation promoters – flow cytometry, MLPCN library, primary screen (AID 624256).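 On GFP+ MAC1+ double positive: cells exposed to compound for four days before flow analysis.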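 On normalized GFP-positive differentiation: cells exposed to compound for four days before flow analysis; 0% = DMSO wells and 100% = fulvestrant positive control at 5 µM.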 The note with it: ER-HoxA9 myeloid progenitors, lysozyme-GFP differentiation, at 10 µM; GFP+ MAC1+ double positive: measured here: differentiation confirmed by MAC1 staining, stronger effect = higher value; normalized GFP-positive differentiation: stronger effect = higher value. (A flow cytometer gives signals particle by particle.)
In the case of `Cc1cccn2c(=O)c(C=O)c(Nc3ccc(S(N)(=O)=O)cc3)nc12`, the GFP+ MAC1+ double positive stood at 0.8% and the call was inactive.

As to `CC(C)CNC(=O)COC(=O)/C=C/c1ccco1`, the GFP+ MAC1+ double positive was 0.7% and the result was inactive.

Consider `CC(=O)Nc1cccc(-c2cc(NC=O)c3ncc(-c4ccc(F)c(Cl)c4)n3c2)c1`, for which the GFP+ MAC1+ double positive is 1.3% and the compound was classed as inactive.

Turning to `CCN(CC)C(=O)CSC(Nc1cccc(F)c1)=C(C#N)C#N`, the GFP+ MAC1+ double positive was found to be 2.2% and the normalized GFP-positive differentiation was 143% (active).

On to `Cc1ccc(C(NC(=O)C2CCN(CCOc3ccc(Cl)cc3Cl)CC2)c2ccccn2)cc1` (stereo unspecified), for which the GFP+ MAC1+ double positive came to 1.4% and the compound was classed as inactive.

In the case of `O=C(Nc1ccc2sc3ccccc3c(=O)c2c1)c1ccccc1Cl`, the GFP+ MAC1+ double positive stood at 0.3% and the normalized GFP-positive differentiation is 12.5% (active).

Consider `Cc1ccc(C(=O)Nc2c(-c3ccccc3)[nH][nH]c2=O)cc1`, for which the GFP+ MAC1+ double positive came out at 0.3% and the outcome was inactive.

With `Cc1ccc(CN2CC(N3CCC(Cc4ccccc4)CC3)CS2(=O)=O)cc1` (stereo unspecified), the GFP+ MAC1+ double positive is 1.6% and the outcome was inactive.

As for `O=C(Nc1ccc2c(c1)OCCO2)C1c2ccccc2OCC(=O)N1Cc1ccccn1` (stereo unspecified), the GFP+ MAC1+ double positive turned out to be 1.3% and the outcome was inactive.

As for `O=C(Nc1cccc(NC(=O)c2ccccc2[N+](=O)[O-])c1)c1ccccc1Cl`, the GFP+ MAC1+ double positive came out at 0.4% and the compound was called inactive.

As to `Cc1ccc2cc(CN(c3ccc(C)c(C)c3)S(C)(=O)=O)c(=O)[nH]c2c1`, the GFP+ MAC1+ double positive is 0.3% and the compound was called inactive.

As for `CC1(C(=O)NS(=O)(=O)c2ccccc2Cl)CCN1C(=O)c1cccc(F)c1` (stereo unspecified), the GFP+ MAC1+ double positive is 0.8% and the result was inactive.

As for `CC(NC(=O)COC(=O)c1ccc(Cl)cc1O)c1ccc(F)cc1` (stereo unspecified), the GFP+ MAC1+ double positive was determined as 6.2% and the normalized GFP-positive differentiation is 140% (active).

Take `CCCc1nc2ccccc2n1C(C)C(=O)NC(C)(C)C` (stereo unspecified): the GFP+ MAC1+ double positive stood at 3.7% and the outcome was inactive.

For `OC[C@@H]1CN(Cc2cccs2)C[C@H](n2cnc3c(Nc4ccccc4)ncnc32)O1`, the GFP+ MAC1+ double positive was determined as 1.1% and the compound was called inactive.

Take `O=S1(=O)CCN2C(=N1)SC1=C2CCN(Cc2ccccc2)C1`: the GFP+ MAC1+ double positive was determined as 0.5% and the outcome was inactive.

For `COc1ccc(/C=C2\SC(=S)N(CCC(=O)N3CCOCC3)C2=O)cc1OC`, the GFP+ MAC1+ double positive is 0.9% and the compound was classed as inactive.

In the case of `COc1ccc(C2C3=C(CCCC3=O)N(CC(=O)O)C3=C2C(=O)CCC3)cc1`, the GFP+ MAC1+ double positive came out at 17.3% and the normalized GFP-positive differentiation was 322% (active).

Take `CCN(CC)c1ccc([N+](=O)[O-])cc1C(=O)O`: the GFP+ MAC1+ double positive is 0.9% and the call was inactive.

Turning to `COc1ccc2nc(N3C(=O)C(O)=C(C(=O)c4ccco4)C3c3ccco3)sc2c1` (stereo unspecified), the GFP+ MAC1+ double positive was found to be 0.8% and the result was inactive.

As for `Cc1cc(=O)oc(C)c1C(=O)NCCN(C)Cc1ccccc1`, the GFP+ MAC1+ double positive was 0.6% and the call was inactive.

Regarding `Cc1ccc(S(=O)(=O)c2nc(NCCCn3ccnc3)sc2Cl)cc1`, the GFP+ MAC1+ double positive amounted to 0.5% and the call was inactive.

Regarding `Cc1cc(NC(=O)CSc2nc3c(cc2C#N)CCCCC3)no1`, the GFP+ MAC1+ double positive was determined as 0% and the compound was called inactive.

With `COc1ccc(Cn2c(=O)oc3ccccc32)cc1`, the GFP+ MAC1+ double positive turned out to be 0.5% and the call was inactive.

Turning to `CCCc1nc2c3ccccc3ccn2c1Cc1ccccc1C(F)(F)F`, the GFP+ MAC1+ double positive was found to be 1.1% and the compound was classed as inactive.

On to `COc1ccc(C(C(=O)Nc2c(C)cccc2C)N2CCN(c3ccc(C)cc3)CC2)cc1` (stereo unspecified), for which the GFP+ MAC1+ double positive was 2% and the call was inactive.

With `Cc1cc(O)c(C2(O)C(=O)Nc3ccccc32)cc1C` (stereo unspecified), the GFP+ MAC1+ double positive was 0.4% and the call was inactive.

Turning to `COc1ccc(S(=O)(=O)N2CCOCC2)cc1NC(=O)COc1ccccc1`, the GFP+ MAC1+ double positive is 0.8% and the outcome was inactive.

Regarding `CCOC(=O)[C@]12CCCC=C1N(Cc1cccc3ccccc13)C(=O)[C@H](CC(=O)NCC13CC4CC(CC(C4)C1)C3)C2`, the GFP+ MAC1+ double positive was 2.1% and the compound was classed as inactive.

With `Cc1[nH]c2ccccc2c1C(=O)c1cc([C@H](NC(=O)OC(C)(C)C)C(C)C)sc1N`, the GFP+ MAC1+ double positive was 1% and the result was inactive.

For `O=C1NC[C@H](CCCCN2CCN(CCc3ccccc3)C(=O)C2=O)N(CC2CCCCC2)C1=O`, the GFP+ MAC1+ double positive turned out to be 0.5% and the compound was classed as inactive.

For `COc1ccc(CC(N)c2csc(NC(=O)Cc3ccccc3)n2)cc1` (stereo unspecified), the GFP+ MAC1+ double positive is 0.8% and the outcome was inactive.

Regarding `COC(=O)[C@@]12C[C@@H](CC(=O)N3CCC(c4ccccc4)CC3)C(=O)N(Cc3ccccc3)C1=CCC(C)(C)C2`, the GFP+ MAC1+ double positive came to 1.2% and the result was inactive.

As to `O=c1oc2ccccc2c(=O)c2ccccc12`, the GFP+ MAC1+ double positive stood at 1.6% and the call was inactive.

For the compound `Cc1cc(C)c2nc3nc(C)cc(C)c3c(N)c2c1`, the GFP+ MAC1+ double positive was determined as 2.1% and the normalized GFP-positive differentiation was 151% (active).

On to `O=C(Nc1ccc(F)cc1)C(CCc1ccccc1)N1CCN(CC(=O)N2CCCC2)CC1` (stereo unspecified), for which the GFP+ MAC1+ double positive came out at 1.3% and the result was inactive.

As for `CCOC(=O)c1ccc(-c2ccc3ncnc(N(C)Cc4sccc4C)c3c2)o1`, the GFP+ MAC1+ double positive came to 2% and the compound was classed as inactive.

As to `CCOC(=O)c1c(-c2ccccc2)oc2ccc(OCC(=O)NN)cc12`, the GFP+ MAC1+ double positive turned out to be 1.9% and the normalized GFP-positive differentiation is 26.6% (active).

Take `CC(C)NC(=O)C1(C)CCCCN1Cc1cccc(C(F)(F)F)c1` (stereo unspecified): the GFP+ MAC1+ double positive was 1.4% and the compound was called inactive.

As to `CC(C)OC(=O)CC(=O)CC(O)c1cccc([N+](=O)[O-])c1` (stereo unspecified), the GFP+ MAC1+ double positive was 3.1% and the compound was called inactive.

As to `O=C1Nc2ccccc2NC(c2ccc3c(c2)OCO3)=C1N(Cc1ccc(F)cc1)C(=O)c1ccco1`, the GFP+ MAC1+ double positive was 0.3% and the result was inactive.

As for `CC1Cc2ccccc2N1S(=O)(=O)c1cccc(C(=O)NCC(c2ccco2)N2CCCC2)c1` (stereo unspecified), the GFP+ MAC1+ double positive was determined as 1.4% and the normalized GFP-positive differentiation was 21.5% (active).

`N#C/C(=C/c1ccc(N2CCCCC2)o1)C(=O)NCCc1c[nH]c2ccccc12`: the GFP+ MAC1+ double positive was 3.1% and the normalized GFP-positive differentiation is 118% (active).
